# Reference: PubChem BioAssay AID686979 (National Center for Advancing Translational Sciences (NCATS), 2013)
# In all, about 420,000 compounds went through this assay and about 50,000 (12%) were called active. Entries that show only a call come without a potency. Another 26% or so got no clear call; they are omitted. Calls come from the whole dose curve; as a rule, active = well fitted inhibition curve with a large enough effect; inconclusive = small, poorly fitted or top-dose-only effect; inactive = flat fitted curve, though single readings scatter. The sample as a whole holds a higher share of actives than the screen did.
# Assay: qHTS for Inhibitors of human tyrosyl-DNA phosphodiesterase 1 (TDP1): qHTS in cells in presence of CPT; note: nearly all actives have a fitted effect of over 55% in size
# Conditions: chicken DT40 Tdp1-/-;hTDP1 cells + 20 nM CPT, ATP luminescence, 48 h; series mostly up to 46.2 µM
# In short: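 Chicken DT40 Tdp1-/- cells complemented with human TDP1, 400 cells/well, exposed to compounds plus 20 nM camptothecin for at least 48 h at 37 C; viability read as ATP content by CellTiter-Glo luminescence.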
# Potency is the fitted concentration of half-maximal effect.
row,SMILES,Potency
1,Cc1ccc(S(=O)(=O)N2CCC(C(=O)OCC(=O)N(C)c3ccccc3)CC2)cc1C,inactive
2,COc1cc(NC(=O)C2CCN(c3cnccn3)CC2)cc(OC)c1,inactive
3,COc1ccc(NC(=O)C[C@H]2C(=O)N(CCc3ccccc3)C[C@@H]2C)cc1,inactive
4,COc1ccc(C2/C=C\CN(CC(C)C)CC(=O)N2Cc2ccc(F)cc2)cc1 (configuration not stated),inactive
5,CC(=O)Nc1ccc(NC(=O)CSc2nnc(C3CC3)n2-c2ccccc2)cc1,inactive
6,CSc1ccccc1NC(=O)c1cc(Cl)sc1Cl,inactive
7,O=C(/C=C/c1ccccc1[N+](=O)[O-])NCC1CCCO1 (configuration not stated),inactive
8,CC1Cc2cc(S(=O)(=O)CCC(=O)NCc3ccc(Cl)cc3)ccc2N1C(=O)C1CC1 (configuration not stated),3.66 µM (active)
9,COc1ccc(OC)c(S(=O)(=O)n2c([N+](=O)[O-])cnc2C)c1,inactive
10,CC(C)=CC1C(C(=O)O)C1(C)C (configuration not stated),inactive
11,O=C(/C=C/[C@H]1O[C@@H](n2cnc3c(NC(=O)c4ccccc4)ncnc32)[C@H](O)[C@@H]1O)NCc1ccccc1,inactive
12,Cn1c(N)c(C(=O)COC(=O)/C=C/c2cccc(C(F)(F)F)c2)c(=O)n(C)c1=O,inactive
13,CCO[C@H]1OC(C(=O)NCc2ccccc2)=C[C@@H](c2coc3ccccc3c2=O)[C@@H]1CCCO,23.1 µM (active)
14,COc1ccc(Cl)cc1CSc1ncn[nH]1,inactive
15,Cc1ccccc1OCC(=O)Nc1ccc(N2CCN(C(=O)C(C)C)CC2)c(Cl)c1,13 µM (active)
16,CN(CC(=O)Nc1cccc(F)c1)C(=O)C1CSC2(C)CCC(=O)N12 (configuration not stated),inactive
17,COc1cc(/C=N/NC(=S)Nc2cccnc2)cc(OC)c1O,inactive
18,COc1ccc(/C(C)=N/NC(=O)c2ccc3nc[nH]c3c2)cc1,inactive
19,COc1ccc(CC(N)c2csc(NC(=O)Nc3ccc(C(C)C)cc3)n2)cc1 (configuration not stated),6.51 µM (active)
20,O=C1CC(C(=O)O)NC(=S)N1 (configuration not stated),inactive
21,O=C(NCCCN1CCCC1=O)C(=O)NCC1OCCN1S(=O)(=O)c1ccc(Br)cc1 (configuration not stated),18.4 µM (active)
22,CN1CCC(=O)N([C@H](CO)Cc2ccccc2)CC1,inactive
23,CN(Cc1ccc(F)cc1Cl)S(=O)(=O)c1cccs1,inactive
24,CCC(C(=O)Nc1cccc(-c2nc3cccnc3s2)c1C)c1ccccc1 (configuration not stated),20.6 µM (active)
25,Cc1ccc(NC(=O)c2cc(-c3ccccc3O)n[nH]2)cc1C,inactive
26,N#Cc1ccc(CSc2ncccn2)cc1,inactive

row,SMILES,Potency
1,COC(=O)c1ccc(NC(=O)CSc2nncc3ccc(OC)c(OC)c23)cc1,inactive
2,CCC(=O)c1ccc(OCC(=O)Nc2ccc3nc(C)sc3c2)cc1,16.4 µM (active)
3,O=[N+]([O-])c1ccc(S(=O)(=O)Nc2cccc(-c3ccc(N4CCCC4)nn3)c2)cc1,inactive
4,Cc1ccccc1NC(=O)Cn1c(=O)n(Cc2ccco2)c(=O)c2ccc(C(=O)NC3CCCC3)cc21,inactive
5,O=C1N/C(=C/c2cccs2)C(=O)N1Cc1ccc(F)cc1,inactive
6,O=C(OC12CC3CC(CC(C3)C1)C2)c1ccc(NCc2cc(O)ccc2O)cc1,2.06 µM (active)
7,CCCOc1ccc(Cc2c(O)nc(SC)[nH]c2=O)cc1C,inactive
8,Cc1n[nH]c(=O)c2c(NC(=O)CSc3cc(Cl)ccc3Cl)oc(C)c12,inactive
9,CCCc1c(C(=O)O)cnn1-c1ccc(Cl)cc1,inactive
10,COC(=O)c1ccc2ccccc2c1OC1OC(CO)C(O)C(O)C1NC(C)=O (configuration not stated),inactive
11,CS(=O)(=O)c1ccc2nc(NC(=O)c3ccc(N4CCCC4=O)cc3)sc2c1,inactive
12,O=C(/C=C/c1ccc2c(c1)OCO2)NCc1ccc(F)cc1,inactive
13,COc1ccc2nc(NC(=O)[C@@H]3CCCN3C(=O)c3cccs3)sc2c1,inactive
14,Cc1ccc(F)c(NC(=O)CCOc2ccccc2C)c1,inactive
15,CC(C)N(C(=O)CSc1nc(COc2ccccc2)nc2ccccc12)C(C)C,23.1 µM (active)
16,Cc1ccc(NC(=O)Nc2nnc(-c3ccncc3)s2)cc1,18.4 µM (active)
17,CCc1cc2c(=O)c(-c3nc4ccccc4n3C)c(CCCC(=O)O)oc2cc1OC(=O)C(C)(C)C,inactive
18,Cc1ccc(S(=O)(=O)N(CC(=O)Nc2ccc(Cl)cc2Cl)c2ccccc2C)cc1,18.4 µM (active)
19,CC(C)Cc1nnc(N)s1,inactive
20,CC[C@]12c3[nH]c4ccc(Cl)cc4c3CCN1C(=O)[C@@H](CC(=O)NCCCOC)C[C@@H]2C(=O)N1CCN(C(=O)c2ccco2)CC1,inactive
21,COC(=O)CSc1nccc(-c2cccs2)n1,inactive
22,Cc1[nH]c(C)c(S(=O)(=O)N2CCN(c3cccc(C(F)(F)F)c3)CC2)c1C(=O)N1CCCCC1,14.6 µM (active)
23,CCCc1cc(=O)[nH]c(SCC(=O)Nc2sc3c(c2C#N)CCCC3)n1,inactive
24,Cc1cc(C(=O)NCCc2ccc(Cl)cc2)n(-c2ccccc2)n1,20.6 µM (active)
25,Cc1cc(C)cc(Oc2c(C(F)(F)F)oc3cc(OCC(=O)O)ccc3c2=O)c1,inactive
26,C=C(C)CNC(=O)c1ccc(OC2CCN(C(=O)COC)CC2)cc1,inactive

row,SMILES,Potency
1,C[C@H](NC(=O)C1CC(=O)N(c2ccc3c(c2)OCCO3)C1)C(=O)N1CCC(C(=O)O)CC1 (some centres not stated),inactive
2,CC(=O)Oc1cccc(C(=O)Nc2ccccc2NC(=O)c2cccc(OC(C)=O)c2)c1,inactive
3,c1ccc(-n2cccc2)c(N2CCCCC2)c1,inactive
4,O=c1[nH]cnc2c1c(-c1ccccc1)cn2-c1ccc(F)cc1,inactive
5,COc1c(Br)cc2c(C)c(C(=O)N3CCOCC3)oc2c1Br,20.6 µM (active)
6,CCCCc1nc2ccc(F)cc2cc1C,inactive
7,C/C(Cn1nnc2ccccc21)=N\OC(=O)c1cc(F)c(F)cc1Cl,inactive
8,COCCOC(=O)C1=C(C)NC(=O)NC1c1ccc(Cl)cc1 (configuration not stated),inactive
9,CC(C)CNC(=O)C1(C)CCCN1C(=O)CSc1ccccc1 (configuration not stated),inactive
10,COc1cc(NC(=O)Cn2nc(-c3ccc(C)c(C)c3)ccc2=O)cc(OC)c1,20.6 µM (active)
11,CN(Cc1ccccc1)C(=O)[C@@H]1CCCN1C(=O)[C@@H]1CCCN1C(=O)c1c(F)cccc1F,inactive
12,O=C(NCc1ccccc1)C1=C[C@@H](C2CCCCC2)C[C@@H](OCc2ccc(CO)cc2)O1,16.4 µM (active)
13,Cc1cc(C)c(C#N)c(SCC(=O)NN2CC(=O)N(c3ccccc3F)CC2=O)n1,inactive
14,COc1ccc(N(C(=O)CNC(=O)c2ccco2)C(C(=O)NCC2CCCO2)c2ccccc2)cc1Cl (configuration not stated),inactive
15,CC(C)(C)c1cc2cccnc2n1Cc1ccccc1,inactive
16,CC(=O)C1=C(O)C(=O)N(c2ccc(Br)cc2)C1c1ccc([N+](=O)[O-])cc1 (configuration not stated),inactive
17,COC(=O)CCCC1=CC2=CC(=O)C(C)(OC(=O)c3cccs3)C(=O)C2=CN1c1cccc(C#N)c1 (configuration not stated),inactive
18,CC(C)(C)OC(=O)N1CCC(C(=O)NNC(=O)c2ccc(Cl)cc2Cl)CC1,inactive
19,Cc1ccc(OCC(=O)Nc2ccc(NC(=O)c3cccs3)cc2)c(C)c1,inactive
20,Cc1cc(C2=NNC(=Nc3ccc(S(=O)(=O)N4CCOCC4)cc3)SC2)c(C)n1CC1CCCO1 (configuration not stated),5.17 µM (active)
21,C1CC1Cc1noc(CN2CCN(CC3CC3)CC2)n1,inactive
22,CCOc1ccc(/C=N\NC(=O)c2c(C)nc3cc(C)ccn23)cc1,inactive
23,O=C(c1ccc(Cn2cc([N+](=O)[O-])cn2)o1)N1CCCC1,inactive
24,COc1ccc2c(c1OC)C(=O)N(c1ccc(O)cc1)C2,inactive
25,C/C(N)=C(/C#N)C(=O)COC(=O)C1CCN(C(=O)c2ccc(Cl)cc2)CC1,inactive
26,CC1CCCC(NC(=O)COC(=O)[C@@H]2CC(O)CN2S(=O)(=O)c2ccc3c(c2)OCCO3)C1C (some centres not stated),inactive

row,SMILES,Potency
1,Nn1cnnc1N/N=C/c1cc([N+](=O)[O-])c(Cl)cc1Cl,inactive
2,COc1ccc(-n2c(=O)c(C)nc3cnc(N4CCOCC4)nc32)cc1,inactive
3,NC(=O)N1CCCC1C(=O)Nc1ccc(Cl)c(Cl)c1 (configuration not stated),inactive
4,CC(C)Nc1nnc(SCC(=O)c2c[nH]c3ccccc23)s1,inactive
5,Cn1cc(/C=C/C(=O)N2CCCC(C(=O)c3ccc(C(F)(F)F)cc3)C2)cn1 (configuration not stated),inactive
6,Cc1ccc(C)c(N2CCN(Cc3nnc(-c4ccccc4)o3)CC2)c1,inactive
7,Cc1ccc(NC(=O)c2cnc(SCC(=O)NCC3CCCO3)n(C)c2=O)cc1 (configuration not stated),11.6 µM (active)
8,COc1cc(/C=N/NC(=O)Cc2ccccc2)cc(OC)c1OC,inactive
9,CN(Cc1ccccc1)C(=O)c1cn(C)c2ccc(S(=O)(=O)N(C)C3CCCCC3)cc2c1=O,inactive
10,COc1ccc(NC(=O)Cn2cc(C(=O)c3ccncc3)c(=O)c3cc(C)ccc32)cc1Cl,inactive
11,Cc1ccc(C(=O)OC2=CC(=O)CC(C)(C)C2)cc1,inactive
12,O=C1[C@H]2[C@@H](c3ccc(C(F)(F)F)cc3)N[C@]3(CCCN(Cc4ccc(Cl)cc4)C3=O)[C@H]2C(=O)N1Cc1ccccc1,16.4 µM (active)
13,CCN1C[C@@H]2[C@@H]3C(=O)N(C)C(=O)[C@@H]3[C@](C)(C1=O)N2C(=O)c1ccccc1,inactive
14,C[C@@H]1CN([C@H](C)CO)S(=O)(=O)c2ccc(C#C[C@@H](C)O)cc2O[C@@H]1CN(C)Cc1ccc(-c2ccccc2)cc1,11.6 µM (active)
15,COc1ccc(C)cc1NC(=S)N1CCOCC1,inactive
16,CCCC(=O)n1nc(NCc2ccc(OC)cc2)nc1NCc1ccc(OC)cc1,inactive
17,COCCOC(=O)c1c(C)oc2cc(Br)c(OCC(N)=O)cc12,inactive
18,Cc1cccc(N2C(=O)N3[C@H](c4ccc(F)cc4)[C@@H]4C(=O)N(C5CCCCC5)C(=O)[C@@H]4[C@]3(Cc3ccccc3)C2=O)c1,inactive
19,CCCC(=O)Nc1ccc2c(c1)nc1n2CCSC1,inactive
20,O=C(CCNC(=O)c1ccc(Br)cc1)NCCCc1ccccc1,inactive
21,CCOC(=O)c1ccc(NC(=O)C2CC(=O)N(c3ccc4c(c3)OCCO4)C2)cc1 (configuration not stated),inactive
22,NC(=O)C(=O)N/N=C/c1ccc([N+](=O)[O-])o1,10.6 µM (active)
23,Cc1ccc(S(=O)(=O)Nc2nc(C)cc(-n3nc(C)cc3C)n2)cc1,inactive
24,COC(=O)C[C@H]1C=C[C@@H](NS(=O)(=O)c2ccc(C)cc2)[C@@H](CO)O1,inactive
